# Rce1 inh: yeast Ras-converting enzyme inhibition; Q03530; yeast membranes, quenched prenylated peptide cleavage fluorescence; 290,000 tested, 0.27% active; AID 2563; calls only;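 active = fall in fluorescence gain of 50% or more versus controls, with final raw signal at or below 3038400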
# NALP1 yeast inh: blocks the NALP1 inflammasome reconstituted in yeast; S. cerevisiae NALP1/ASC/caspase-1 growth, X-gal OD620, 72 h; inhibition, % at 10 µM; 280,000 tested, 0.61% active; in the data active = inhibition mostly above about 24%, no sharp cut-off; inactive = mostly below about 32%
# PERK inhibitor: human PERK inhibition, primary cell-based screen. Q9NZJ5. CHO PERK-DD fusion, SEAP luminescence translation reporter. inhibition, % at 5.6 µM. 220,000 tested, 0.17% active;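 active = inhibition above the mean inhibition of all tested compounds plus 3 SD, set separately per screening campaign, cut at about 2.9% in these data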;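 note: PERK kinase domain activated by AP20187 dimerizer at 100 nM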
# Target sequence (Q9NZJ5 whole entry, looked up, the tested form may be a part): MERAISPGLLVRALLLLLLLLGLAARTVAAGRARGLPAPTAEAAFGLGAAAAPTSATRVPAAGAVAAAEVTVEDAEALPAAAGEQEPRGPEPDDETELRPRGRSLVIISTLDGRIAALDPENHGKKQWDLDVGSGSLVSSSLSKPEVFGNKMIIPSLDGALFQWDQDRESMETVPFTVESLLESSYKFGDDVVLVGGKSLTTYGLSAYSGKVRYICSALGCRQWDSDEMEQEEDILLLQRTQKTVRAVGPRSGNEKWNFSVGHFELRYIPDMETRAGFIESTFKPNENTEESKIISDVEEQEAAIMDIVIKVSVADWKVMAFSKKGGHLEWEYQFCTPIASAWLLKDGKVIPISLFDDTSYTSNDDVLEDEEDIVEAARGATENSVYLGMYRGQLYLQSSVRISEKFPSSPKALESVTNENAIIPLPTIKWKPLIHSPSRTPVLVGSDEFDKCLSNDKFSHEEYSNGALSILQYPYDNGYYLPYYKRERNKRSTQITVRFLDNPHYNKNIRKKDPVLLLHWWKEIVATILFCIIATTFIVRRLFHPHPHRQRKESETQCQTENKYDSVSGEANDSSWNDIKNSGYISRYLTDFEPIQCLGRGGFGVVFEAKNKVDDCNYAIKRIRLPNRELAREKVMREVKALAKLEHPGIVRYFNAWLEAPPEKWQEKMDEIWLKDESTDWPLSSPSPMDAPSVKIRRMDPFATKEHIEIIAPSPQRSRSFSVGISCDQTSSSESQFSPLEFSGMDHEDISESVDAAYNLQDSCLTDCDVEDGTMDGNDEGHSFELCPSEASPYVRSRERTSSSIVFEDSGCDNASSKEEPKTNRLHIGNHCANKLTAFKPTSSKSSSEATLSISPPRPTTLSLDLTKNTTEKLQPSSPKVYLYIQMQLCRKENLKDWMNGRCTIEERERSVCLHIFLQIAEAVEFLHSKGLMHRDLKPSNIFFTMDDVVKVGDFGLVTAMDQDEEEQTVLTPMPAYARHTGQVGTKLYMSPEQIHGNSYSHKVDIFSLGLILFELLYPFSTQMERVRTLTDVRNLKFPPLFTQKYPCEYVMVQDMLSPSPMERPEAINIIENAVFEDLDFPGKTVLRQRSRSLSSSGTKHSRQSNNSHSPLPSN
# NALP3 yeast inh: inhibitors of NALP3 inflammasome in yeast. Yeast reconstituted NLRP3/ASC/caspase-1, beta-gal luminescence, 24 h. inhibition, % at 10 µM. 330,000 tested, 0.39% active. AID 2825;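 active = inhibition of 50% or more; inactive = inhibition below 50%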
# V-ATPase pH: regulators of yeast V-ATPase proton transport; 350,000 tested, 0.37% active; AID 504577; S. cerevisiae, pHLuorin cytosolic pH fluorescence; response, % at 10 µM; in the data active = response mostly above about 7.3%, no sharp cut-off; inactive = mostly below about 5.4%; note: actives read high
# CR mimetic SO: yeast age-related superoxide inhibition as caloric restriction mimetic; S. cerevisiae aged cells, superoxide DHE fluorescence; hits give low values; superoxide response (% of plate mean), % at 10 µM; 330,000 tested, 0.18% active; AID 2690;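 active = superoxide response under a set limit, about three screen SD below normal, cut at about 65% in these data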;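 note: yeast aged for seven days with compound at 30 °C before DHE staining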
# Hits are given with their value; i = inactive; nt = no result given; + = active, no number. Sampled rows, rich in hits. Any-hit rate of the full collection: about 1.6%.
SMILES,Rce1 inh,NALP1 yeast inh,PERK inhibitor,NALP3 yeast inh,V-ATPase pH,CR mimetic SO
CCN(CC)c1ccc(/C=C/[N+](=O)[O-])cc1,i,i,i,i,i,i
COc1cc2c(c(OC)c1OC)-c1ccc(OC)c(=O)cc1C(N)CC2 (stereo not given),nt,nt,nt,nt,i,nt
CC12CC[C@H]3[C@@H](CCC4(O)C[C@H](O)CCC34/C=N/NC(=O)c3ccc(O)cc3)C1(O)CCC2C1=CC(=O)OC1 (stereo not given in full),i,nt,2.9,i,i,i
COc1cccc(N2C(=O)NC(=O)/C(=C/c3ccc([N+](=O)[O-])s3)C2=O)c1,i,nt,i,i,111,i
Cc1ccc(NC(=O)c2cc(-c3ccccc3)n(CCCN3CCOCC3)c2C)cc1,nt,37,i,i,i,i
CC12CC[C@H]3[C@@H](CCC4(O)C[C@H](O)CCC34/C=N/NC(=O)c3ccccc3F)C1(O)CCC2C1=CC(=O)OC1 (stereo not given in full),i,nt,i,i,i,i
O=C1C=CC(=O)C2C1C1(Cl)C(Cl)=C(Cl)C2(Cl)C1(Cl)Cl (stereo not given),nt,nt,nt,nt,i,nt
CNC(=O)N(C)c1ccc(C(O)(C(=O)OC)C(F)(F)F)cc1 (stereo not given),i,42,i,i,i,i
CC12CC[C@H]3[C@@H](CCC4(O)C[C@H](O)CCC34/C=N/NC(=O)c3ccccc3O)C1(O)CCC2C1=CC(=O)OC1 (stereo not given in full),i,nt,3.1,i,i,i
N=c1c2c(n(Cc3ccc(Cl)cc3Cl)c3c1CCC3)CCCC2,i,i,i,i,13,i
O=[N+]([O-])/C=C/c1c(Cl)cccc1Cl,nt,nt,nt,nt,i,nt
O=C1CCC[C@@H]2C[C@@]3(C[C@@H]4CCN1[C@H]24)Nc1cc(Cl)ccc1NC3=NCc1ccccc1,nt,nt,nt,nt,i,nt
COc1ccc(N2C(=O)NC(=O)/C(=C/c3ccc([N+](=O)[O-])s3)C2=O)cc1,i,nt,i,i,101,i
CN(C)c1ccc(C(=O)N/N=C/C23CC[C@@H](O)CC2(O)CC[C@@H]2[C@@H]3CCC3(C)C(C4=CC(=O)OC4)CCC23O)cc1 (stereo not given in full),i,nt,i,i,i,i
C[C@H]1CN([C@@H](C)CO)C(=O)CCCn2nncc2CO[C@H]1CN(C)C(=O)Oc1ccc2ccccc2c1,nt,nt,nt,nt,i,nt
CNCC[C@@H](Oc1ccc(C(F)(F)F)cc1)c1ccccc1,nt,nt,nt,i,i,i
CCN(CC)CCNC(=O)c1c(O)c2ccccc2n(Cc2ccccc2)c1=O,i,i,i,i,i,i
O=C1NC(=O)N(Cc2ccc(F)cc2)C(=O)/C1=C\c1ccc([N+](=O)[O-])s1,i,nt,i,i,101,i
NC(=S)c1cn(C2OC(CO)C(O)C2O)c2ncnc(N)c12 (stereo not given),i,i,3.1,nt,i,i
CN(C)CCNC(=O)c1cccn(Cc2cc(C(F)(F)F)cc(C(F)(F)F)c2)c1=O,+,i,i,i,i,i
COc1ccc2c3c([nH]c2c1)C(C)=NCC3,+,i,i,i,i,i
COc1cc(/C=C/[N+](=O)[O-])ccc1O,i,94,i,i,i,i
COC(=O)C1=C(c2ccc(OCc3ccccc3)cc2)C[C@@H]2CC[C@H]1N2C(=O)NCCc1ccc(F)cc1,nt,nt,nt,nt,i,nt
CCOC(=O)c1cccc(C2=C(CNC(=O)c3ccc([N+](=O)[O-])cc3)[C@H]3CC[C@@H](C2)N3Cc2ccccc2)c1,nt,nt,nt,nt,i,nt
O=C1NC(=O)N(Cc2ccc(F)cc2)C(=O)/C1=C\c1ccc(N2CCCC2)cc1,i,i,i,i,i,i
SMILES,Rce1 inh,NALP1 yeast inh,PERK inhibitor,NALP3 yeast inh,V-ATPase pH,CR mimetic SO
Clc1ccc(C[n+]2c(-c3ccccc3)cc(-c3ccccc3)cc2-c2ccccc2)cc1,+,nt,nt,i,i,i
COC(=O)C(O)(c1ccc(N(C)C(=O)OC(C)C)cc1)C(F)(F)F (stereo not given),i,i,i,i,i,i
O=C(COC(=O)Cc1ccccc1)NC12CC3CC(CC(C3)C1)C2,i,24,i,i,i,i
Cc1c(C)c2ccc(OCC(=O)N3C[C@H]4C[C@@H](C3)c3cccc(=O)n3C4)cc2oc1=O,i,40,nt,i,i,i
Cc1nn(Cc2ccc(Cl)cc2Cl)c(Cl)c1C(=O)O,i,i,i,i,i,i
Cc1ccccc1NC(=O)c1cc(-c2ccccc2)n(CCCN2CCOCC2)c1C,i,i,i,i,i,i
COc1cc2c(c(OC)c1OC)-c1ccc(SC)c(=O)cc1C(N)CC2 (stereo not given),nt,nt,nt,nt,i,nt
Fc1ccc(CCNCc2cccc(Cl)c2)cc1,i,41,i,i,i,i
CCOC(=O)[C@@H]1[C@H]2COc3ccc(Br)cc3[C@@H]2N2C(=O)N(c3cccc(C)c3)C(=O)[C@]12C,+,i,nt,i,i,i
COc1ccc(CN2C(=O)NC(=O)/C(=C/c3ccc([N+](=O)[O-])s3)C2=O)cc1,i,i,i,i,133,i
Cn1c(=O)[nH]c2nncnc2c1=O,i,nt,nt,i,i,60
Nc1ncnc2c1ccn2[C@@H]1O[C@H](CO)[C@@H](O)[C@H]1O,nt,nt,nt,i,i,i
C[C@H]1CN([C@@H](C)CO)C(=O)CCCn2nncc2CO[C@@H]1CN(C)C(=O)Oc1ccccc1,nt,nt,nt,nt,i,nt
CCCCOc1ccc(CCN)cc1Cl,i,48,i,i,i,i
COc1ccc(N2C(=O)NC(=O)/C(=C\c3ccc([N+](=O)[O-])s3)C2=O)cc1,i,i,i,i,102,i
CN1C(=O)C(=Cc2ccc(SC3CCCCC3)o2)C(=O)N(C)C1=O,i,i,3.0,i,i,i
CCCCn1c(=O)c(C=Nc2cccnc2Cl)c(O)n(CCCCl)c1=O,+,i,i,i,i,i
COc1ccccc1N1C(=O)NC(=O)/C(=C/c2ccc([N+](=O)[O-])s2)C1=O,i,nt,i,i,125,i
O=C(COC(=O)Cc1ccccc1)NC(=O)NC1CCCCC1,i,nt,nt,i,i,i
CNC(=O)Oc1ccc2ncccc2c1,i,52,i,i,i,i
CC1=NCCc2c1[nH]c1cc(O)ccc21,nt,nt,nt,i,i,i
CCOc1cc(CNCCc2c[nH]c3ccccc23)cc(Cl)c1OCC,i,54,i,i,i,i
CC12CCC3c4ccc(OC(=O)N(CCCl)CCCl)cc4CCC3C1CCC2O (stereo not given),nt,nt,nt,nt,i,nt
COc1ccc(C(=O)N2CCCC2=O)cc1,i,i,3.0,i,i,i
CCC(C)C1NC(=O)C(NC(=O)C(CC(C)C)N(C)C(=O)C2CCCN2C(=O)C(C)O)C(C)OC(=O)C(Cc2ccc(OC)cc2)N(C)C(=O)C2CCCN2C(=O)C(CC(C)C)NC(=O)[C@H](C)C(=O)[C@H](C(C)C)OC(=O)CC1O (stereo not given in full),nt,nt,nt,nt,i,nt
